# Unmarked numbers belong to inactive results. Inconclusive results are not listed. A call without a number means that no potency is given here. Active and inactive are the calls of the source. Unless noted, calls follow the shape of the dose curve; as a rule, active = well fitted curve in the direction sought with a large enough effect; inconclusive = small, poorly fitted or top-dose-only effect, or another doubt; inactive = no such curve, though single readings can be large; an effect the other way counts as inactive or inconclusive.
# How the values were obtained:
# [1] = molecular target: Hexokinase-4 (Homo sapiens) + Glucokinase regulatory protein (Homo sapiens) (UniProt P35557+Q14397); experiment: qHTS assay for inhibitors of recombinant human GCK-GKRP interaction: HTRF assay (AID 743207)
# Outline: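 GST-GCK and FLAG-GKRP (5 nM each) were combined with 2 uM S6P in pH 7.1 Hepes/MgCl2/KCl/DTT buffer, then compound and anti-FLAG XL665/anti-GST K antibodies were added. After 60 min at room temperature, HTRF 665/615 nm emission was read.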
# [2] = qHTS Assay for Identifying Gametocytocidal Compounds (AID 743244);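 also: actives lower the fluorescent signal which means gametocytes are killed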; settings: P. falciparum 3D7 stage III-V gametocytes, alamarBlue, 72 h; max response: hits give low values
# Outline: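 Stage III–V gametocytes of P. falciparum 3D7 were seeded at 20,000 cells/well onto pre-dispensed compounds. After 72 h, 37 °C, 5% CO2, alamarBlue was added for another 24 h.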
# [3] = Natriuretic polypeptide receptor (hNpr1) antagonism - Pilot counterscreen GloSensor control cell line (AID 1347045; calls by dose curve; also: series mostly up to about 38 µM)
# Outline: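 This counterscreen uses HEK293 cells expressing the GIP/pGS-40F cGMP biosensor. Compound-treated cells are challenged with 50 uM sodium nitroprusside, and the luciferase signal is compared before and after stimulation.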
# [4] = NS1 protein of Zika virus - qHTS assay to identify small molecule inhibitors in human HEK 293 cells (AID 1347053); also: series mostly up to about 46 µM; nearly all actives have a fitted effect of over 55% in size
# Outline: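 Inhibition of NS1 expression was scored in HEK 293 cells given compound 1 h ahead of MR766 virus (MOI = 0.5). Following 24 h at 37 C, two anti-NS1 antibodies generated a TR-FRET signal, scaled between uninfected and infected controls.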
# [5] = molecular target: T1, Tyrosine-protein phosphatase non-receptor type substrate 1 (Homo sapiens) + Leukocyte surface antigen CD47 (Homo sapiens) (UniProt P78324+Q08722); experiment: CD47-SIRPalpha protein protein interaction - LANCE assay qHTS validation (AID 1347057; active = well fitted curve in the direction sought with a large enough effect in the signal ratio, with a control signal flat, not every such curve was filed as active; the % refers to the signal ratio; also: series mostly up to about 38 µM)
# Outline: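 First, His-tagged CD47 and Eu-labelled anti-His antibody met the compound for 30 min; next, site-specifically biotinylated SIRPalpha was added for 30 min; finally streptavidin-APC was added before reading the TR-FRET ratio.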
# [6] = molecular target: T1, Tyrosine-protein phosphatase non-receptor type substrate 1 (Homo sapiens) + Leukocyte surface antigen CD47 (Homo sapiens); experiment: CD47-SIRPalpha protein protein interaction - HTRF assay qHTS validation (AID 1347058; active = well fitted curve in the direction sought with a large enough effect in the signal ratio, not every such curve was filed as active; the % refers to the signal ratio; also: series mostly up to about 38 µM)
# Outline: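 TR-FRET read (Ch1/Ch2 ratio) of soluble extracellular CD47 and Avi-biotinylated SIRPalpha domains in PBS pH 7.4 with 0.05% IGEPAL; 7-point compound titration. Sequential 30 min room-temperature steps; non-biotinylated SIRPalpha as control inhibitor.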
# [7] = molecular target: T1, Tyrosine-protein phosphatase non-receptor type substrate 1 (Homo sapiens) + Leukocyte surface antigen CD47 (Homo sapiens); experiment: CD47-SIRPalpha protein protein interaction - Alpha assay qHTS validation (AID 1347059);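 also: bead proximity luminescence from CD47 binding SIRPalpha after compound preincubation with SIRPalpha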
# Outline: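 Soluble extracellular domains: Avi-tag biotinylated SIRPalpha (25 nM) preincubated 30 min RT with compound, then 6His-CD47 (12.5 nM) 30 min; Ni-NTA acceptor and streptavidin donor beads (10 ug/mL) 30 min, AlphaScreen read. PBS pH 7.4, 0.05% IGEPAL.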
# [8] = molecular target: Parathyroid hormone/parathyroid hormone-related peptide receptor (Homo sapiens) (UniProt Q03431); experiment: qHTS for PTHR1 Agonists: Optimization Screen against the NCGC LOPAC library (AID 1347079);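 also: GloSensor cAMP luminescence in HEK-293 GP2 cells expressing human PTHR1 with IBMX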
# Outline: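 Compounds were tested across a qHTS titration. PTHR1-expressing GP2 cells report cAMP rises via GloSensor luminescence after 1 hr compound exposure at 37C with IBMX present.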
# [9] = system: Zika virus NS2B-NS3 protease; experiment: Primary screen GU AMC qHTS for Zika virus inhibitors (AID 1347154); also: nearly all actives have a fitted effect of over 70% in size
# Outline: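 Unlinked Zika NS2B hydrophilic domain/NS3 protease domain noncovalent complex (25 nM final) in 10 mM Tris-HCl pH 8.0, 0.01% Tween 20, with AMC peptide substrate. Fluorescence (ex 340, em 450 nm) change over 15 min, room temperature; percent inhibition fitted to 4-parameter Hill equation.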
# [10] = qHTS to identify inhibitors of the type 1 interferon - major histocompatibility complex class I in skeletal muscle: primary screen against the NCATS LOPAC collection (AID 1347405);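 also: lytic HiBiT luminescence reporting HLA-B protein level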
# Outline: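 Cells: C25cl48 human myoblasts, HiBiT-tagged HLA-B*08:01, stimulated with IFN-beta 4.0 ng/ml. Compounds are titrated 1:4.3 over 7 points from 46 uM final and incubated 24 hrs; endogenous MHC class I is quantified by HiBiT lytic luminescence.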
# [11] = qHTS for inhibitors of adenylyl cyclases using a fission yeast platform: a pilot screen against the NCATS LOPAC library (AID 1347410)
# Outline: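 S. pombe CHP2027 (AC9-GNAS-PDE4D2) carrying a PKA-repressed fbp1-GFP reporter was exposed to LOPAC compounds (final up to 57 µM) for 18 h at 30C in the dark, in EMM with histidine, lysine and uracil; GFP gain-of-signal read by laser scanning cytometry.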
# [12] = Validation qHTS assay for inhibitors of Activation Induced Cytidine Deaminase (AID): UDG Counterscreen signal (AID 1347427)
# Outline: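 Counterscreen read of UDG activity (2 U/mL, 4/3x) in the FRET deamination format with AID (1 uM, 4/3x), DJC20/DJC23 substrates (250 nM, 4x), 4 h at room temperature. NaOH stop, fluorescence at 560 ex/665 em.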
# [13] = molecular target: Single-stranded DNA cytosine deaminase (Homo sapiens) (UniProt Q9GZX7); experiment: Validation qHTS assay for inhibitors of Activation Induced Cytidine Deaminase (AID): AID signal (AID 1347429)
# Outline: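 In this coupled qHTS, AID deaminates a FRET-labelled ssDNA substrate in the presence of UDG over 4 hr at room temperature. Compounds span up to 114 uM final.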
# [14] = Primary qHTS for inhibitors of La Crosse Virus (LACV) - induced cell death in SH-SY5Y cells (AID 1508616);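 also: top concentration of the series differs between compounds; higher means more rescue of cells from virus-induced death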
# Outline: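 Readout was luminescence from ATPLite 1step added after a 6-day LACV infection (0.01 MOI) of SH-SY5Y cells that had received pin-transferred compound 24 hr after seeding.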
# [15] = molecular target: Calcium and integrin-binding protein 1 (Homo sapiens) (UniProt Q99828); experiment: Validation qHTS for Identification of Calcium Integrin Binding protein 1 (CIB1) Competitor (AID 1508618)
# Outline: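 CIB1-GST (1 uM final) incubated 15 min at room temperature with compounds (up to 114 uM), then FITC-labelled alphaIIb peptide (100 nM) added. FP read (Ex 480/Em 540) after 15 min, pH 7.4 buffer containing 5 mM CaCl2.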
# [16] = Primary qHTS for small molecule stabilizers of the endoplasmic reticulum resident proteome: Secreted ER Calcium Modulated Protein (SERCaMP) assay (AID 1508630)
# Outline: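 GLuc-SERCaMP-expressing SH-SY5Y cells, pretreated 16 h with compound, are challenged with thapsigargin to empty ER calcium stores; after 4 h, coelenterazine is added directly to the medium and luminescence is imaged.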
# [17] = molecular target: N-terminal Xaa-Pro-Lys N-methyltransferase 1 (Homo sapiens) (UniProt Q9BV86); experiment: Confirmatory qHTS for Inhibitors of N-terminal methyltransferase 1 (NTMT1): MTaseGlo Assay (AID 1645874); also: potency is read from the fitted curve at half-maximal effect; nearly all actives have a fitted effect of over 65% in size
# Outline: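 qHTS format: NTMT1 125 nM, SAM 100 uM, peptide SPKRIA 1 uM final; 15 min compound preincubation, 30 min reaction at room temperature. MTase-Glo luminescence.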
# [18] = molecular target: Glutathione peroxidase 1 (Homo sapiens) (UniProt P07203); experiment: Primary qHTS Assay for Inhibitors of Recombinant Selenoprotein Glutathione Peroxidase 1 (GPX1) (AID 1845191); also: nearly all actives have a fitted effect of over 65% in size
# Outline: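 Recombinant GPX1 (10 nM final) was preincubated with compound for 30 min at room temperature, then reacted with 1 mM GSH, 0.5 mM CHP, 0.5 mM NADPH and 100 nM glutathione reductase; NADPH fluorescence (340/450 nm) was read at 0 and 15 min.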
# [19] = molecular target: Phospholipid hydroperoxide glutathione peroxidase GPX4 (Homo sapiens) (UniProt P36969); experiment: Primary qHTS Assay for Inhibitors of Recombinant Selenoprotein Glutathione Peroxidase 4 (GPX4) (AID 1845192); settings: outcome: dose series up to 50 µM unless noted; also: nearly all actives have a fitted effect of over 65% in size
# Outline: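 GR-coupled readout: 100 nM GR, 1 mM GSH, 0.5 mM NADPH; NADPH fluorescence (ex 340/em 450 nm) read at t=0 and after 15 min RT. GPX4 200 nM, preincubated 30 min with compound; substrate 0.5 mM CHP.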
# T1 sequence (P78324 whole entry, looked up): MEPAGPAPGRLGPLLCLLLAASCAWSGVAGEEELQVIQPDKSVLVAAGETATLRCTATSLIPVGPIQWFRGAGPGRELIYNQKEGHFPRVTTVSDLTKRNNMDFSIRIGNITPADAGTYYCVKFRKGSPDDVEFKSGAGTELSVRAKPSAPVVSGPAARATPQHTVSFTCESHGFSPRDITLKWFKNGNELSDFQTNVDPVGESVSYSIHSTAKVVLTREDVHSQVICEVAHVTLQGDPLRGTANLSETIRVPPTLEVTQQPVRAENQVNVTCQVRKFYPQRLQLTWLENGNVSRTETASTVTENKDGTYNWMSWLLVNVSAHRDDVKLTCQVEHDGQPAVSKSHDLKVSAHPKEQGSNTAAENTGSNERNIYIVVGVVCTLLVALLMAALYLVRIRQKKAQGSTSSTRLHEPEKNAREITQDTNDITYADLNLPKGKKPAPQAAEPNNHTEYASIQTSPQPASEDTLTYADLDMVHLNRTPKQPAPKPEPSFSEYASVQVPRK
# T1 sequence (Q08722 whole entry, looked up): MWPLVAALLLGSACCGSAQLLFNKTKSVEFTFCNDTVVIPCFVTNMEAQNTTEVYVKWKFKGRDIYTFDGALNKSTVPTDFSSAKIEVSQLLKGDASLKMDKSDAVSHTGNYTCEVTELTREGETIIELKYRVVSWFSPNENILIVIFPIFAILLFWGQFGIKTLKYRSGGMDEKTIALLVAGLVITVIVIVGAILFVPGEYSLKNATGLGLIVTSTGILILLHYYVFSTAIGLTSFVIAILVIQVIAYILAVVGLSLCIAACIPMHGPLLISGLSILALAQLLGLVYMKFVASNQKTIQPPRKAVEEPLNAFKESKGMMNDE
# Sequence of Parathyroid hormone/parathyroid hormone-related peptide receptor (Homo sapiens) (Q03431 whole entry, looked up): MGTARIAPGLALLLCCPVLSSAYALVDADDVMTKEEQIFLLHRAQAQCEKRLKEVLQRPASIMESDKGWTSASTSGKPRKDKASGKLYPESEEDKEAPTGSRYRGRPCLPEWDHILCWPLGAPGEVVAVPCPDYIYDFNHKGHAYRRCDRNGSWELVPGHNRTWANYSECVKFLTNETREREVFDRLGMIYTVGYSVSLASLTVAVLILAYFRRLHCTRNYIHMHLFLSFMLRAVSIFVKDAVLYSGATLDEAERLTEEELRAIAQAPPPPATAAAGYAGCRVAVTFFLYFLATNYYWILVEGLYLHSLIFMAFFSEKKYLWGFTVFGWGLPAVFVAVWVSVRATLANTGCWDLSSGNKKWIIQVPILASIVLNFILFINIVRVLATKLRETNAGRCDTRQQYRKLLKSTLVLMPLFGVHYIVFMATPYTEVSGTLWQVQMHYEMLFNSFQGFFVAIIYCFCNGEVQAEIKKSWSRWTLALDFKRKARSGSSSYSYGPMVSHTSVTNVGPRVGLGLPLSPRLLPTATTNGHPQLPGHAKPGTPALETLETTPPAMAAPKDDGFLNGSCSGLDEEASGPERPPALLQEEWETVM
# Sequence of Phospholipid hydroperoxide glutathione peroxidase GPX4 (Homo sapiens) (P36969 whole entry, looked up): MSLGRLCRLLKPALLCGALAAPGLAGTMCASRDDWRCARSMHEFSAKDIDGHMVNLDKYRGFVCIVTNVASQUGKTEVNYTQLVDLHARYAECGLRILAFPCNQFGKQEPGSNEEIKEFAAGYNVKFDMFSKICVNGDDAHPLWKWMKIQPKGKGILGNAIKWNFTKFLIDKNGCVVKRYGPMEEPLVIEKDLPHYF
# Sequence of Glutathione peroxidase 1 (Homo sapiens) (P07203 whole entry, looked up): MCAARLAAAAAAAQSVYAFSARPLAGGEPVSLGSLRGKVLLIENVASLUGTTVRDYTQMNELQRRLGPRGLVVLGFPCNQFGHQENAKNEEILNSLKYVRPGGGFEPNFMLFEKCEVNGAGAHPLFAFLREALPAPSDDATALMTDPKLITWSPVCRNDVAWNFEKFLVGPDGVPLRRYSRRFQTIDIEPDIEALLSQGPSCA
# Sequence of Hexokinase-4 (Homo sapiens) + Glucokinase regulatory protein (Homo sapiens) (P35557 whole entry, looked up): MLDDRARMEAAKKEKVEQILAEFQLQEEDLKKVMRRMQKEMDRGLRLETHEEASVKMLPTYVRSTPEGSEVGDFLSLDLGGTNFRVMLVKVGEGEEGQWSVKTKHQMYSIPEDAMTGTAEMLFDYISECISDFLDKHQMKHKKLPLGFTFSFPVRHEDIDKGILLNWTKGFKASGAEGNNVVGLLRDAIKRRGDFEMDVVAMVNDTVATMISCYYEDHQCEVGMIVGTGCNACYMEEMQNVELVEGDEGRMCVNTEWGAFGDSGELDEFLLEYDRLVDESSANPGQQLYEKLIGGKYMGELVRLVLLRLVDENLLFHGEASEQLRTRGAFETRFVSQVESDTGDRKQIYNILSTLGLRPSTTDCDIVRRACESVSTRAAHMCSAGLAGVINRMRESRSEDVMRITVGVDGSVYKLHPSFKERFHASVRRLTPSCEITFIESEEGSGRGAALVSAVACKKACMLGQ
# Sequence of Hexokinase-4 (Homo sapiens) + Glucokinase regulatory protein (Homo sapiens) (Q14397 whole entry, looked up): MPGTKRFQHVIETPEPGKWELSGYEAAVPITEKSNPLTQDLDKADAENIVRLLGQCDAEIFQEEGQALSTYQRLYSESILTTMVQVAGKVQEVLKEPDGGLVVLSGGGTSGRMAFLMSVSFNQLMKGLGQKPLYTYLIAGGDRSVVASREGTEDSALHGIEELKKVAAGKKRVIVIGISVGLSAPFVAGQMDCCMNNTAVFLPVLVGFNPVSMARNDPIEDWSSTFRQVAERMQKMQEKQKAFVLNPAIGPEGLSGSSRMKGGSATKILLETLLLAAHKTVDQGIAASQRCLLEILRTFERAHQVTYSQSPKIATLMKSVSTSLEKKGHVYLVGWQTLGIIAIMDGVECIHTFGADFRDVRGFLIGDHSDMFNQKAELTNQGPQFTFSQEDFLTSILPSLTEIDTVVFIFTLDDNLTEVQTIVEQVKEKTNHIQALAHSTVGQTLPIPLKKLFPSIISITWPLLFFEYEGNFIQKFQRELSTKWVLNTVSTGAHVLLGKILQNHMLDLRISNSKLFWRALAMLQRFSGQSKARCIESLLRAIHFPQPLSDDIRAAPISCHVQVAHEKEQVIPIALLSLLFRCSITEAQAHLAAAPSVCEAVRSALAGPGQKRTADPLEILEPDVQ
# Sequence of Calcium and integrin-binding protein 1 (Homo sapiens) (Q99828 whole entry, looked up): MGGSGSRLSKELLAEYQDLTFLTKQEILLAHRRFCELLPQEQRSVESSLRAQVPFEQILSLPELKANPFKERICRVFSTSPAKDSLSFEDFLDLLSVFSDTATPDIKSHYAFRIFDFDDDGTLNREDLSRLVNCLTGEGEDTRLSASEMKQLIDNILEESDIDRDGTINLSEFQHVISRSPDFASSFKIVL
# Sequence of N-terminal Xaa-Pro-Lys N-methyltransferase 1 (Homo sapiens) (Q9BV86 whole entry, looked up): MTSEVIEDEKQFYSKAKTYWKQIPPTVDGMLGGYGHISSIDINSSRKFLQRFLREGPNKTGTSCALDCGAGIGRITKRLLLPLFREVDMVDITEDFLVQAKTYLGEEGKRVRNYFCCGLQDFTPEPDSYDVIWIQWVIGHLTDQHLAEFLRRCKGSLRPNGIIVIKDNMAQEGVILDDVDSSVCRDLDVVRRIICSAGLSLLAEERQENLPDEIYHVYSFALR
# Sequence of Single-stranded DNA cytosine deaminase (Homo sapiens) (Q9GZX7 whole entry, looked up): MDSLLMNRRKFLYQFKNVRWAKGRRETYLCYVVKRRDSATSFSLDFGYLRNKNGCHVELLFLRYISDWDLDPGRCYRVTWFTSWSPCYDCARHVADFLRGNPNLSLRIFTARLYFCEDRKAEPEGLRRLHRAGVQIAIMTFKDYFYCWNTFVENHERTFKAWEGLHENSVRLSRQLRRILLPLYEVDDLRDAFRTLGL
smiles,measurement,setting,value
Cc1cccc(/C=C/c2ccccc2)n1,outcome,[1],inactive
same,max response,[2],6.48%
same,Potency,[3],inactive
same,outcome,[4],inactive
same,outcome,[5],inactive
same,outcome,[6],inactive
same,Potency,[7],inactive
same,outcome,[8],inactive
same,Potency,[9],inactive
same,Potency,[10],inactive
same,outcome,[11],inactive
same,outcome,[12],inactive
same,Potency,[13],inactive
same,outcome,[14],inactive
same,outcome,[15],inactive
same,Potency,[16],inactive
same,Potency,[17],27.4 µM (active)
same,Potency,[18],inactive
same,Potency,[19],inactive

# Reference: PubChem BioAssay (NCATS)
